Inconclusive results are not listed. A call without a number means that no potency is given here. Values without a mark were called inactive. The source made the active and inactive calls. Calls follow the shape of the dose curve; as a rule, active = well fitted cell-killing curve with a large enough effect in the repeat runs; inconclusive = weak or mixed curves, or effect the other way; inactive = flat fitted curve, though single readings scatter.
Assay: qHTS assay to identify small molecule antagonists of the retinoid acid receptor (RAR) signaling pathway - cell viability counter screen (AID 1159551); also: nearly all actives have a fitted effect of over 35% in size
Conditions: C3RL4 cells viability, ATP luminescence (CellTiter-Glo), 6 h; series mostly up to 92.4 µM; activity change, negative = cytotoxicity: at the top concentration
Description: U.S. Tox21 Program National Center for Advancing Translational Sciences [NCATS] NIH Chemical Genomics Center [NCGC] U.S. Environmental Protection Agency [EPA] National Institutes of Environmental Health Sciences [NIEHS] National Toxicology Program [NTP] U.S. Food and Drug Administration [FDA] Tox21 Assay Overview: All-trans Retinoic acid (atRA) is the potent natural metabolite of retinol and plays an important role in normal embryonic development and maintenance of cellular phenotype in adult animals. atRA is the activating ligand for the retinoic acid receptors (RARs) which form heterodimers with retinoid X receptors (RXRs) on the retinoic acid response element (RARE). Through activation of the RAR/RXRs nuclear receptors, atRA regulates the transcription of a large number of protein-coding genes and regulatory RNAs. Intracellular levels of atRA are controlled by the retinol signaling pathway (RSP) that regulates the biosynthesis and catabolism of atRA to maintain physiological levels. Chemicals that interfere with the RSP can cause abnormal intracellular levels of atRA and therefore are potential developmental toxicants. To assess compounds for the potential adverse effect on embryonic development through interfering with retinol signaling, a cell-based RARE luciferase reporter gene assay was used. C3RL4 cell line (OARSA/CFSAN/FDA, Laurel, MD) was used to screen Tox21 10K compound library for identifying inhibitors of the RSP. Also cytotoxicity was assessed by determining the viability of cells based on the quantitation of ATP.
Tox21 Assay Protocol Summary: C3RL4 cells were seeded at 1,000/well in 4 uL of assay medium into white solid 1,536-well tissue culture plates (Greiner Bio-One North America Inc. Monroe, NC) using a Multidrop Combi (Thermo Scientific, Waltham, MA) dispenser. After incubation at 37 C and 5% CO2 for an overnight, 23 nL of compounds dissolved in DMSO, positive control or DMSO only were transferred by a Pintool station (Kalypsys, San Diego, CA). One ul of 1 uM (final concentration) of Retinol was added right after the compound addition by using a Flying Reagent Dispenser (FRD) (Aurora Discovery, San Diego, CA). After 6 hr incubation at 37 C and 5% CO2, 5 uL of CellTiter-Glo reagent (Promega Corporation, Madison, WI) was added to each assay plate using an FRD. Luminescence was quantified on a ViewLux plate reader (PerkinElmer, Waltham, MA) after 30 min incubation at room temperature.
For `O=C1OC2(c3cc(Br)c(O)c(Br)c3Oc3c2cc(Br)c(O)c3Br)c2c(Cl)c(Cl)c(Cl)c(Cl)c21`, the Potency was 4.33 µM (active).
For `Cc1c(OCC(F)(F)F)ccnc1CS(=O)c1nc2ccccc2[nH]1` (stereo not given), the Potency was “inactive”.
For `CCC(C)c1ccccc1O` (stereo not given), the Potency was “inactive”.
For `Clc1nc(Cl)c(Cl)c(Cl)c1Cl`, the Potency was “inactive”.
In the case of `C#C[C@]1(O)CC[C@H]2[C@@H]3CCc4cc(OC)ccc4[C@H]3CC[C@@]21C`, the Potency is reported as “inactive”.
In the case of `CCCCC(CC)COP(=O)(OCC(CC)CCCC)OCC(CC)CCCC` (stereo not given), the Potency is reported as “inactive”.
In the case of `CNCCCC12CCC(c3ccccc31)c1ccccc12`, the “activity change, negative = cytotoxicity” value is reported as 1.86% [at 42.5 µM].
For `CN(C)C(=N)N=C(N)N`, the Potency was “inactive”.
In the case of `O=C(c1ccccc1)c1ccc(O)cc1O`, the Potency is reported as “inactive”.
For `CCCc1c(OCCCCc2nn[nH]n2)ccc(C(C)=O)c1O`, the Potency was “inactive”.
For `CN(C)c1nc(N(C)C)nc(N(C)C)n1`, the Potency was “inactive”.
With `O=C=Nc1ccc(Cc2ccc(N=C=O)cc2)cc1` the “activity change, negative = cytotoxicity” value was 4.21% [at 42.5 µM].
In the case of `O=[N+]([O-])c1ccc2c(c1)Cc1ccccc1-2`, the Potency is reported as “inactive”.
With `CC(C(=O)O)c1cccc(C(=O)c2ccccc2)c1` (stereo not given) the Potency was “inactive”.
In the case of `CC1=CC2C3CC(C=C3C)C2C1` (stereo not given), the Potency is reported as “inactive”.
For `CCCCCCCCCC(=O)OC`, the Potency was “inactive”.
In the case of `OCCO`, the Potency is reported as “inactive”.
In the case of `CC(CCC(=O)O)(c1ccc(O)cc1)c1ccc(O)cc1`, the Potency is reported as “inactive”.
In the case of `Cc1cccc(N(C)C(=S)Oc2ccc3ccccc3c2)c1`, the Potency is reported as “inactive”.
In the case of `Cc1c(C(N)=O)cc([N+](=O)[O-])cc1[N+](=O)[O-]`, the Potency is reported as “inactive”.
With `CCCCC(CC)COCC1CO1` (stereo not given) the Potency was “inactive”.
In the case of `COC(C)COC(C)COC(C)CO` (stereo not given), the Potency is reported as “inactive”.
With `COc1cc([C@@H]2c3cc4c(cc3[C@H](O)[C@H]3COC(=O)[C@H]23)OCO4)cc(OC)c1OC` the Potency was “inactive”.
In the case of `NNc1ccc(C(=O)O)cc1`, the Potency is reported as “inactive”.
In the case of `O=C(c1ccccc1)c1ccccc1O`, the Potency is reported as “inactive”.
With `O=C(/C=C/C=C/c1ccc2c(c1)OCO2)N1CCCCC1` the Potency was “inactive”.
With `O=C(/C=C/c1ccccc1)OCc1ccccc1` the Potency was “inactive”.
In the case of `Cc1ccc(C)c(O)c1C`, the Potency is reported as “inactive”.
With `C#C[C@]1(O)CC[C@H]2[C@@H]3CCC4=Cc5oncc5C[C@]4(C)[C@H]3CC[C@@]21C` the Potency was “inactive”.
With `O=C(O)c1ccccc1Nc1cccc(C(F)(F)F)c1` the Potency was “inactive”.
With `O=C1c2cccc(O)c2C(=O)c2c(O)cccc21` the Potency was “inactive”.
For `CCCCC(CC)COC(=O)c1ccc(N(C)C)cc1` (stereo not given), the Potency was “inactive”.
With `CCCCC/C=C/C=C/C=O` the Potency was “inactive”.
With `COc1ccc(OC)c(C(O)CNC(=O)CN)c1` (stereo not given) the Potency was “inactive”.
For `C[C@]12CCC(=O)C=C1CC[C@@H]1[C@@H]2C(=O)C[C@@]2(C)[C@H]1CC[C@]2(O)C(=O)CO`, the Potency was “inactive”.
In the case of `CC(C)OC(=O)C(C)(C)Oc1ccc(C(=O)c2ccc(Cl)cc2)cc1`, the Potency is reported as “inactive”.
With `Cc1[nH]c(=O)c(C#N)cc1-c1ccncc1` the Potency was “inactive”.
For `O=Cc1ccccc1O`, the Potency was “inactive”.
With `OC[C@H]1O[C@@H]2O[C@H]3[C@H](O)[C@@H](O)[C@@H](O[C@H]4[C@H](O)[C@@H](O)[C@@H](O[C@H]5[C@H](O)[C@@H](O)[C@@H](O[C@H]6[C@H](O)[C@@H](O)[C@@H](O[C@H]7[C@H](O)[C@@H](O)[C@@H](O[C@H]8[C@H](O)[C@@H](O)[C@@H](O[C@H]1[C@H](O)[C@H]2O)O[C@@H]8CO)O[C@@H]7CO)O[C@@H]6CO)O[C@@H]5CO)O[C@@H]4CO)O[C@@H]3CO` the Potency was “inactive”.
For `Cc1cccc(C(=O)O)c1`, the Potency was “inactive”.
Potency is read from the fitted curve at half-maximal effect.
